Assay [1] in a line: qHTS assay to identify small molecule antagonists of the thyroid receptor (TR) signaling pathway - cell viability counter screen (AID 743064). Note: nearly all actives have a fitted effect of over 50% in size. Note: potency is the fitted concentration of half-maximal effect. The procedure, abridged:
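Fluorescence from CellTiter-Fluor, added after 23.5 h exposure at 37 °C, reported viability of GH3.TRE-Luc cells co-treated with compound and 1 nM T3. Measured in the same wells as the luciferase TR readout.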

Assay [2] can be described thus: qHTS assay to identify small molecule antagonists of the thyroid receptor (TR) signaling pathway (AID 743065). Note: nearly all actives have a fitted effect of over 55% in size. Note: potency is the fitted concentration of half-maximal effect. In short, it runs like this:
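Antagonism measured as loss of luciferase signal in GH3 cells stably carrying a TRE-luciferase reporter, co-treated with compound and T3 (1 nM final) for 23.5 h at 37 C. Viability was read in the same well by CellTiter-Fluor.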

Assay [3] relates to thyroid hormone receptor (rat, GH3 cells). Put plainly: qHTS assay to identify small molecule agonists of the thyroid receptor (TR) signaling pathway (AID 743066; calls by dose curve).
The target in assay [4] is Estrogen receptor (Homo sapiens) (UniProt P03372). Put plainly: qHTS assay to identify small molecule antagonists of the estrogen receptor alpha (ER-alpha) signaling pathway (AID 743069; active = well fitted curve in the direction sought with a large enough effect in the signal ratio in the repeat runs, not every such curve was filed as active; inconclusive = weak or mixed curves, or effect the other way; inactive = no such curve, though single readings can be large or run the other way; the % refers to the signal ratio; note: potency is the fitted concentration of half-maximal effect). In short, it runs like this: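 ER-alpha-UAS-bla GripTite HEK293 line; 2% charcoal-stripped FBS overnight; plated, 4 hr 37C/5% CO2; cpd in DMSO + 17beta-estradiol, 18 hr 37C; LiveBLAzer B/G FRET substrate 2 hr RT; fluorescence intensity.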

Assay [5] in a line: qHTS assay to identify small molecule antagonists of the estrogen receptor alpha (ER-alpha) signaling pathway - cell viability counter screen (AID 743074; calls by dose curve;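 note: HEK293 cells carrying ER-alpha-UAS-bla reporter stimulated with 17beta-estradiol; nearly all actives have a fitted effect of over 45% in size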).
For assay [6], the target named is Estrogen receptor (Homo sapiens) (UniProt P03372). In words: qHTS assay to identify small molecule agonists of the estrogen receptor alpha (ER-alpha) signaling pathway (AID 743075; calls by dose curve;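 note: HEK293 GripTite cells with ER-alpha and UAS-driven beta-lactamase reporter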; note: potency is the fitted concentration of half-maximal effect).
Assay [7] has the same target. In words: qHTS assay to identify small molecule agonists of the estrogen receptor alpha (ER-alpha) signaling pathway using the BG1 cell line (AID 743079). Note: nearly all actives have a fitted effect of over 20% in size. Note: potency is the fitted concentration of half-maximal effect. The conditions noted are these: BG1Luc4E2 cells, ERE-luciferase agonist, 22 h; activation: at 70.3 µM (top of the series).
The nature of assay [8]: qHTS assay to identify small molecule antagonists of the estrogen receptor alpha (ER-alpha) signaling pathway using the BG1 cell line - cell viability counter screen (AID 743081).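 Note: compound given together with 17beta-estradiol as the ER stimulus; nearly all actives have a fitted effect of over 45% in size.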
Assay [9] deals with Aromatase (Homo sapiens) (UniProt P11511). Put plainly: qHTS assay to identify aromatase inhibitors (AID 743083). Note: nearly all actives have a fitted effect of over 55% in size. Note: potency is the fitted concentration of half-maximal effect.
The nature of assay [10]: qHTS assay to identify small molecule antagonists of the estrogen receptor alpha (ER-alpha) signaling pathway using the BG1 cell line (AID 743080; calls by dose curve;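 note: BG1 cells stimulated with 17beta-estradiol alongside compound; nearly all actives have a fitted effect of over 25% in size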; note: potency is the fitted concentration of half-maximal effect). The procedure, abridged:
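BG1-Luc-4E2 cells (endogenous full-length ER-alpha, 4xERE luciferase) hormone-starved 5 days in charcoal-stripped FBS, plated 4,000/well for 24 h, then compound plus 17beta-estradiol for 21.5 h at 37 C; ONE-Glo luminescence read.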

Molecules are shown by their SMILES. Activity calls are given as the source filed them. Unless noted, calls come from the whole dose curve; as a rule, active = well fitted curve in the direction sought with a large enough effect in the repeat runs; inconclusive = weak or mixed curves; inactive = no such curve, though single readings can be large; an effect the other way counts as inactive or inconclusive.

Consider 19 molecules from PubChem BioAssay (Tox21).

Sequence of Estrogen receptor (Homo sapiens) (P03372 whole entry, looked up): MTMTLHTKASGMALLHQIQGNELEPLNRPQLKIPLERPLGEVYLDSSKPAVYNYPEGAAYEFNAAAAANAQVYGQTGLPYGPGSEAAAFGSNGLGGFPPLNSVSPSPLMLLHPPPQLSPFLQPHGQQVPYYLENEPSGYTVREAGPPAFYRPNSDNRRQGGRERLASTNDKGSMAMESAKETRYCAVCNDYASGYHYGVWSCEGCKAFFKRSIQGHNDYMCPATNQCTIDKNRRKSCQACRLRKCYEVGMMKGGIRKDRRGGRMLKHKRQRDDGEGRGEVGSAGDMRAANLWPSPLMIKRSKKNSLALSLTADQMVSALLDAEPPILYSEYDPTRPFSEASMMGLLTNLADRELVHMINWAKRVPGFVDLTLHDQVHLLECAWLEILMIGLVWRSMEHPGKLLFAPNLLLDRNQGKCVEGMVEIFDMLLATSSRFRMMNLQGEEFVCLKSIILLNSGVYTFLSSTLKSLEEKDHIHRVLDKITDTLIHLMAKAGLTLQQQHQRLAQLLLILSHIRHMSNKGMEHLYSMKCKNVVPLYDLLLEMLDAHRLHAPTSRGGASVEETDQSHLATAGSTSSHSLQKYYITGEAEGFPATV
Sequence of Aromatase (Homo sapiens) (P11511 whole entry, looked up): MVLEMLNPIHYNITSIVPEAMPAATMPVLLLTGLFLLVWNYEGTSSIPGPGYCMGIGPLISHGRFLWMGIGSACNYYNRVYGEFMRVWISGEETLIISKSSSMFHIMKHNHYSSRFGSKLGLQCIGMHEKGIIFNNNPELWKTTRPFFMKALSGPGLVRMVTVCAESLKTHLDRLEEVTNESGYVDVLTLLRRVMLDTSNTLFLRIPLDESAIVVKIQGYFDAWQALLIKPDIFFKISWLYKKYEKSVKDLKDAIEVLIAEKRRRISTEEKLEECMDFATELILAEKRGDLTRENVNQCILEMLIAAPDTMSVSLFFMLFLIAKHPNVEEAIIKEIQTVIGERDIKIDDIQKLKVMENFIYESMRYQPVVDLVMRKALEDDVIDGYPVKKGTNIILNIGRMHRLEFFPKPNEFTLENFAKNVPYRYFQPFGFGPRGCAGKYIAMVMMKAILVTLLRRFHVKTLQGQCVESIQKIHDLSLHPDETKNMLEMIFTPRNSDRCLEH

With `CCOC(=O)O[C@]1(C(=O)COC(=O)CC)CC[C@H]2[C@@H]3CCC4=CC(=O)C=C[C@]4(C)[C@H]3[C@@H](O)C[C@@]21C`, the Potency result in assay [1], in assay [2], in assay [3], in [4], in assay [5] and in assay [6] was “inactive” in each case. Moreover, the Potency entry in assay [7], in [8] and in [9] was “inactive” throughout.
Consider `CN=C(NC)NCc1ccccc1`, for which the Potency result in [1], in assay [2], in [3], in [4], in assay [5] and in assay [6] was “inactive” throughout. Moreover, the Potency result in [10], in assay [8] and in assay [9] was “inactive” each time.
With `CCCOc1cc(N)ccc1C(=O)OCCN(CC)CC`, the Potency result in assay [1], in assay [2], in [3], in assay [4], in assay [5] and in assay [6] was “inactive” in each case. Besides, the Potency entry in [7], in assay [10] and in assay [9] was “inactive” each time.
Turning to `CC1(C)C(\C=C/C=C\C=C/C=C2/N(CCCCS(=O)(=O)O)c3ccc4ccccc4c3C2(C)C)=[N+](CCCCS(=O)(=O)[O-])c2ccc3ccccc3c21`, the Potency was 15 µM (active) in assay [1] and 0.841 µM (active) in assay [2]. The Potency entry in [3], in assay [4], in assay [5], in [6], in [7] and in [9] was “inactive” each time.
In the case of `O=C(c1cc2ccccc2o1)N1CCN(Cc2ccccc2)CC1`, the Potency entry in assay [1], in [2], in assay [3], in assay [4], in assay [5] and in [6] was “inactive” each time. The Potency result in assay [7], in [8] and in assay [9] was “inactive” throughout.
With `CC(C)c1nc(N(C)S(C)(=O)=O)nc(-c2ccc(F)cc2)c1/C=C/C(O)CC(O)CC(=O)O` (stereo not given), the Potency entry in assay [1], in [2], in assay [3], in assay [4], in assay [5] and in assay [6] was “inactive” in each case. In addition, the Potency entry in [8] was “inactive”. Moreover, the Potency in assay [7] is 26.6 µM (active).
On to `NCCCNCCCCNC(=O)C(O)NC(=O)CCCCCCN=C(N)N` (stereo not given), for which the Potency entry in [1], in assay [2], in assay [3], in assay [4], in [5] and in assay [6] was “inactive” in each case. For the same molecule, the Potency entry in assay [7], in [10] and in assay [9] was “inactive” in each case.
For `Nc1ncnc(Nc2ccc(Cl)cc2)n1`, the Potency entry in [1], in [2], in assay [3], in assay [4], in assay [5] and in [6] was “inactive” each time. In addition, in assay [9], the Potency result was “inactive”. For the same molecule, the Potency in assay [7] was 23.7 µM (active).
With `Cc1nnc(C(C)C)n1C1C[C@H]2CC[C@@H](C1)N2CC[C@H](NC(=O)C1CCC(F)(F)CC1)c1ccccc1` (stereo not given in full), the Potency entry in assay [1], in assay [2], in assay [3], in assay [4], in [5] and in assay [6] was “inactive” in each case. In addition, the Potency result in assay [7], in [10] and in [9] was “inactive” throughout.
On to `O=C(O)CCC/C=C\C[C@@H]1[C@@H](/C=C/[C@@H](O)COc2cccc(Cl)c2)[C@H](O)C[C@@H]1O`, for which the Potency entry in [1], in assay [2], in [3], in [4], in assay [5] and in assay [6] was “inactive” each time. The Potency entry in assay [7], in assay [8] and in assay [9] was “inactive” throughout.
With `CS(=O)(=O)NC(=O)CCC/C=C\C[C@H]1C(=O)C[C@@H](O)[C@@H]1/C=C/[C@H](O)COc1ccccc1`, the Potency entry in assay [1], in assay [2], in assay [3], in assay [4], in assay [5] and in assay [6] was “inactive” in each case. The Potency result in assay [7] and in assay [9] was “inactive” throughout.
In the case of `CCN(CC)CCOC(=O)c1ccc(N)cc1Cl`, the Potency result in assay [1], in [2], in assay [3], in assay [4], in assay [5] and in [6] was “inactive” in each case. The Potency result in assay [7], in [10] and in assay [9] was “inactive” in each case.
Regarding `CC[C@@]1(O)C(=O)OCc2c1cc1n(c2=O)Cc2cc3c([N+](=O)[O-])cccc3nc2-1`, the Potency was 2.37 µM (active) in assay [1]; 0.473 µM (active) in assay [2]; 4.77 µM [inconclusive] (active) in assay [4]; 0.266 µM (active) in assay [10]; 0.596 µM (active) in assay [9]. The Potency entry in [3], in assay [5] and in assay [6] was “inactive” each time.
Consider `CC1=C(/C=C/C(C)=C/C=C/C(C)=C/C=C/C=C(C)/C=C/C=C(C)/C=C/C2=C(C)C(=O)CCC2(C)C)C(C)(C)CCC1=O`, for which the Potency entry in assay [1], in assay [2], in assay [3], in assay [4], in assay [5] and in assay [9] was “inactive” throughout. Further, the Potency in [6] was 26.8 µM [inconclusive] (active); in [7], 5.31 µM (active).
Regarding `CC(C)(CO)[C@@H](O)C(=O)NCCCC(=O)O`, the Potency result in assay [1], in [2], in assay [3], in [4], in assay [5] and in assay [6] was “inactive” in each case. In addition, the Potency result in assay [10], in assay [8] and in assay [9] was “inactive” each time.
Turning to `CC(=O)N[C@@H](C=O)[C@@H](O)[C@H](O)[C@H](O)CO`, the Potency entry in [1], in assay [2], in assay [3], in [4], in [5] and in assay [6] was “inactive” each time. For the same molecule, the Potency entry in assay [7], in assay [10], in assay [8] and in assay [9] was “inactive” throughout.
As to `C[C@H](O)[C@H](O)[C@H]1CNc2nc(N)[nH]c(=O)c2N1`, the Potency entry in assay [1], in assay [2], in assay [3], in assay [4], in [5] and in assay [6] was “inactive” throughout. For the same molecule, the Potency result in assay [7], in assay [10] and in [9] was “inactive” throughout.
With `NC(N)=NCC1COc2ccccc2O1` (stereo not given), the Potency result in assay [1], in assay [2], in assay [3], in [4], in assay [5] and in assay [6] was “inactive” in each case. For the same molecule, the Potency result in assay [7], in assay [10] and in assay [9] was “inactive” in each case.
Consider `CCN(CC)c1ccc(N=Nc2ccc(S(=O)(=O)N(C)C)cc2)c(S(=O)(=O)NCC[n+]2ccccc2)c1`, for which the Potency entry in assay [1], in assay [2], in assay [3], in assay [4], in assay [5] and in assay [6] was “inactive” each time. Further, the Potency result in assay [10] and in assay [9] was “inactive” each time.
